Source: PubChem BioAssay
JMJD2A Tudor inh: JMJD2A Tudor domain (human) inhibition | O75164 | AlphaScreen JMJD2A-Tudor / H3K4me3 peptide binding | Potency, µM (series often up to 114 µM), usual class: inhibitors | 390,000 tested, 4.4% active; note: nearly all actives have a fitted effect of over 50% in size
G9a inh: G9a (human) methyltransferase inhibition; Q96KQ7; G9a H3K9 monomethylation, AlphaScreen, 2 h; Potency, µM (titrated, usually from 102 µM), actives largely listed as inhibitors; 350,000 tested, 8.8% active; note: nearly all actives have a fitted effect of over 75% in size
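AlphaScreen read-out: biotin-H3K9 peptide (500 nM) methylation by 20 nM enzyme with 20 uM SAM, 2 h at room temperature after 15 min compound preincubation; anti-monomethyl H3K9 antibody plus donor/acceptor beads, 10 min dark.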
PLK1 PBD block: blocks phosphopeptide binding to human PLK1 polo-box domain; Potency, µM, actives largely listed as inhibitors; AID 720504; Plk1 PBD binding of FITC phosphopeptide, fluorescence polarization; P53350; 360,000 tested, 2.8% active; note: series mostly up to about 57 µM; nearly all actives have a fitted effect of over 65% in size
Sfp PPTase inh: blocks B. subtilis Sfp PPTase activity. 310,000 tested, 3.5% active. AID 1490. Potency, µM, usual class: inhibitors. Biochemical Sfp PPTase activity, qHTS. Q9F4F7;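 note: the enzyme is Sfp with the accession as filed and its product quenches rhodamine fluorescence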
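Compounds were incubated with enzyme (final 15 nM) for 15 min at room temperature before substrate addition started the reaction. Fluorescence at 525 nm excitation, 598 nm emission was recorded immediately and after 30 minutes.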
BAZ2B inh: inhibitors of human BAZ2B bromodomain; 360,000 tested, 4.4% active; Q9UIF8; Potency, µM (titrated, usually from 114 µM), hits mostly inhibitors; AlphaScreen BAZ2B-H3K14Ac peptide displacement; note: nearly all actives have a fitted effect of over 60% in size
Target sequence (Q9UIF8 whole entry, looked up): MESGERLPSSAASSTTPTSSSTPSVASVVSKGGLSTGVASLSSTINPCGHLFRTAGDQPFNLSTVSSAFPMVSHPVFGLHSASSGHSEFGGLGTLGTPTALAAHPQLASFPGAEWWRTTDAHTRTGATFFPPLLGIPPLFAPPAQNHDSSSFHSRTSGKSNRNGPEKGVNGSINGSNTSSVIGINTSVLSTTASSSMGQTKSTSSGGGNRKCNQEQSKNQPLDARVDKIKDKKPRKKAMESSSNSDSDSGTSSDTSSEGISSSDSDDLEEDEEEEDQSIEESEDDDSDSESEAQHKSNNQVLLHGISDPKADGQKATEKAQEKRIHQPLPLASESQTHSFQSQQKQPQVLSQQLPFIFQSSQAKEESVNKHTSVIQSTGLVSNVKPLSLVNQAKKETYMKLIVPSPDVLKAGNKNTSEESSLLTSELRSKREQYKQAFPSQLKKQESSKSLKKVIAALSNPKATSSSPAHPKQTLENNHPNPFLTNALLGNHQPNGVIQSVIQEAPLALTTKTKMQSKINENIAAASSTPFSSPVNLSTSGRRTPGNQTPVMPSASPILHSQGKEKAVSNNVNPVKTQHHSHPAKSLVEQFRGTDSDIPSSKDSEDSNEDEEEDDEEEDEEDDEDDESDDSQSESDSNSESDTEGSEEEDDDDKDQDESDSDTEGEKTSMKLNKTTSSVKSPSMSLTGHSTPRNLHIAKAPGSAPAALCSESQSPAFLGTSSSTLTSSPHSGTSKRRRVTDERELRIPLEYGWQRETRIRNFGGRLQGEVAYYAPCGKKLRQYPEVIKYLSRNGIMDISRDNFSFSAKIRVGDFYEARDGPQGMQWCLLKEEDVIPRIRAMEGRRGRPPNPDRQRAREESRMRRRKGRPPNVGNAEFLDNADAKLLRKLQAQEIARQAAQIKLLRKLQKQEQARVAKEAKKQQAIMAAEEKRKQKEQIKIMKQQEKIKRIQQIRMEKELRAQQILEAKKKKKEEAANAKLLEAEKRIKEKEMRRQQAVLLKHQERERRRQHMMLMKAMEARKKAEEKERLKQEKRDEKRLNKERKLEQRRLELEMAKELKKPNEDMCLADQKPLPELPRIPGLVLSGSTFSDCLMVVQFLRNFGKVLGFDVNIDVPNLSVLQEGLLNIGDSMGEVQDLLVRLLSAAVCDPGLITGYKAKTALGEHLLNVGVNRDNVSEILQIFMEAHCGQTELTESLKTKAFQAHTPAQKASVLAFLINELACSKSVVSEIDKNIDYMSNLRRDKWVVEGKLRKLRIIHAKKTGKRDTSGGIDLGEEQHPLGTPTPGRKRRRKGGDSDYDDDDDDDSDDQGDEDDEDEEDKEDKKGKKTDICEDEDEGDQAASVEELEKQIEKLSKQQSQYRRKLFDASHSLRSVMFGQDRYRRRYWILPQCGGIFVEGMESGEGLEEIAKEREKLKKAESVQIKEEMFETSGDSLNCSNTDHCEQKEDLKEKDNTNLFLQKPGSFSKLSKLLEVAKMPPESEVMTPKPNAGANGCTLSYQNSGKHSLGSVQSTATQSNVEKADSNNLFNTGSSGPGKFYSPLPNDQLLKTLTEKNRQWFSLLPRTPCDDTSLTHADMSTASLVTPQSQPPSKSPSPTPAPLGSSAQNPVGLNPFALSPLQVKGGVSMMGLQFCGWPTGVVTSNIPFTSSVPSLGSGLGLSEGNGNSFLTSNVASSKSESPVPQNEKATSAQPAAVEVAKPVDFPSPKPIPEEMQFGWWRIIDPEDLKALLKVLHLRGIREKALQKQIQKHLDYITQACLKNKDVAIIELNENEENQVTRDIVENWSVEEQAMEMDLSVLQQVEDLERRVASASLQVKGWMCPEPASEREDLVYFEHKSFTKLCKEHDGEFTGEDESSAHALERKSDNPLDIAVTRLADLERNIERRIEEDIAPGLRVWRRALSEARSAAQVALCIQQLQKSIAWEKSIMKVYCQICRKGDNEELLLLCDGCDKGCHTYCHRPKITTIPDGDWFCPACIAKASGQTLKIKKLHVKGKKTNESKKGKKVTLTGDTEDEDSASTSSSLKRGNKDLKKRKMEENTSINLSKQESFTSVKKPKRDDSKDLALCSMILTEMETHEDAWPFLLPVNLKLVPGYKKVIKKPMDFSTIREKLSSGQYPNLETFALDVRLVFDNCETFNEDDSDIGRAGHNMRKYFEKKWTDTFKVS
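In this displacement format the biotinylated H3(5-23) peptide acetylated at Lys14 serves as ligand at 50 nM, with BAZ2B at 50 nM in PBS pH 7.4 containing 0.01% Tween-20. Donor and acceptor beads are 10 ug/mL final.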
HP1b chromo inh: HP1-beta chromodomain-methylated histone interaction inhibition. AlphaScreen HP1-beta / biotin-H3K9me3 peptide binding. Potency, µM (top dose mostly 114 µM), hits mostly inhibitors. 390,000 tested, 0.56% active; note: nearly all actives have a fitted effect of over 70% in size
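HP1-beta protein (50 nM final) preincubated 30 min at room temperature with biotinylated H3(1-18)K9me3 peptide (50 nM) in PBS pH 7.4, 0.01% Tween-20, then compound added for 30 min. AlphaScreen streptavidin donor/nickel chelate acceptor beads (10 ug/mL final), 30 min dark, luminescence read.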
Large screens that a line does not name were inactive. The list is not random: actives were taken first. Their share in the collection is about 12%. Calls come from the whole dose curve; as a rule, active = well fitted curve in the direction sought with a large enough effect; inconclusive = small, poorly fitted or top-dose-only effect, or another doubt; inactive = no such curve, though single readings can be large; an effect the other way counts as inactive or inconclusive.

O=C(CN1C(=O)/C(=C/c2ccccc2)SC1=S)Nc1cccnc1	BAZ2B inh inconclusive
O=C(O)c1cccc(N/N=C/c2cc(Br)cc(Br)c2O)c1	JMJD2A Tudor inh inconclusive, G9a inh inconclusive, PLK1 PBD block 24µM, BAZ2B inh inconclusive
N=C1/C(=C/c2ccc(OCc3ccccc3)cc2)C(=O)N=C2SC(CC(=O)N3CCOCC3)=NN12	JMJD2A Tudor inh inconclusive, G9a inh inconclusive, PLK1 PBD block inconclusive, BAZ2B inh inconclusive
COc1ccc(NC(=O)CN(C)C(=O)c2cccnc2Sc2ccc(C)c(C)c2)cc1	none (no result: Sfp PPTase inh)
COc1cc2ccnc(Cc3cccc(OC)c3OC)c2cc1OC	JMJD2A Tudor inh 79µM, PLK1 PBD block 27µM
COc1ccc(F)cc1-c1cc(NC(C)=O)c2ncc(-c3cccc(C(F)(F)F)c3)n2c1	none (no result: JMJD2A Tudor inh, G9a inh, Sfp PPTase inh, BAZ2B inh, HP1b chromo inh)
COc1cc(/C=C2\SC(=S)N(c3cccnc3)C2=O)ccc1O	BAZ2B inh inconclusive
COC(=O)C1=C(C)N(Cc2ccccc2)C(=NCC(C)C)N[C@H]1c1ccc(Br)cc1	BAZ2B inh inconclusive (no result: JMJD2A Tudor inh, PLK1 PBD block, HP1b chromo inh)
CCCCN1C(=O)C(O)=C(C(C)=O)C1c1ccccc1 (stereo unspecified)	G9a inh 50.1µM, BAZ2B inh inconclusive
CC(=O)c1cccc(-n2nnnc2SCC(=O)N2CCCC2)c1	G9a inh 56µM
S=c1[nH]ccn1-c1cccc(Cl)c1Cl	JMJD2A Tudor inh 16µM, G9a inh 5.6µM
COc1cccc(CNS(=O)(=O)c2cnc(N)nc2)c1	none (no result: PLK1 PBD block, Sfp PPTase inh)
O=C(CO/N=C/c1ccc(OC(F)F)cc1)NC1CCCCCC1	none (no result: BAZ2B inh)
Cc1ccc(CN2C(=O)N/C(=C/c3ccc4c(c3)n(C)c(=O)n4C)C2=O)cc1	BAZ2B inh inconclusive (no result: JMJD2A Tudor inh, PLK1 PBD block, HP1b chromo inh)
CC1(C)Cc2c(sc3nn[nH]c(=O)c23)CO1	G9a inh 31.6µM, PLK1 PBD block inconclusive
Clc1ccc(CNc2nnnn2-c2ccccc2)c(Cl)c1	none
COc1ccc2c(/C=C/c3cc[n+](C)cc3)c[nH]c2c1	G9a inh 50µM
CCOCCc1nnc(NC(=O)COC)s1	none
O=C(CSc1ncnc2scc(-c3ccc(Cl)cc3)c12)NCc1ccc2c(c1)OCO2	none
COc1ccc(-n2nc([N+](=O)[O-])c(=NCCc3ccc(C)cc3)n2O)cc1	JMJD2A Tudor inh 50µM, G9a inh inconclusive, BAZ2B inh inconclusive, HP1b chromo inh inconclusive
Cc1ccc(S(=O)(=O)N2CCOCC2)cc1C(=O)N1CC(C)CC(C)C1 (stereo unspecified)	none (no result: G9a inh, Sfp PPTase inh, BAZ2B inh)
COC(=O)c1c(NC(=O)C(C)(C)C)sc2c1CCN(Cc1ccccc1)C2	none (no result: G9a inh)
CSc1nnc(N2C(=O)C(O)=C(C(=O)c3ccco3)C2c2cccc(Cl)c2)s1 (stereo unspecified)	JMJD2A Tudor inh inconclusive, PLK1 PBD block inconclusive, Sfp PPTase inh 6.3µM, BAZ2B inh 79µM (no result: G9a inh)
CCC(C)c1ccccc1OCCCN(C)Cc1ccccc1 (stereo unspecified)	JMJD2A Tudor inh 7.08µM, G9a inh 11.2µM, BAZ2B inh inconclusive
O=C(Nc1ccc(Cl)c(C(F)(F)F)c1)c1nc2ccccc2nc1N1CCCCC1	none (no result: PLK1 PBD block, Sfp PPTase inh)
C/C(=N\N1CCN(Cc2ccccc2)CC1)c1ccco1	none
CCOC(=O)C1=C(CC)Nc2ccccc2N=C1NC(=O)c1ccc(S(=O)(=O)N(C)C)cc1	JMJD2A Tudor inh inconclusive, PLK1 PBD block 2.67µM, HP1b chromo inh inconclusive
Cc1noc(C)c1C(=O)N1CCC[C@@]2(CCN(C(=O)NC(C)C)C2)C1	none (no result: JMJD2A Tudor inh, PLK1 PBD block, BAZ2B inh, HP1b chromo inh)
COC(=O)c1ccc(Cl)cc1NC(=O)N1CCC(CN2CCC(C)CC2)CC1	none (no result: PLK1 PBD block, Sfp PPTase inh)
Cn1c(=O)n(C)c2cc(S(=O)(=O)Nc3ccccc3C(=O)O)ccc21	none
CC1=C(C(=O)Nc2ccc(C(=O)N3CCN(c4cccc(Cl)c4)CC3)cc2)SCCO1	JMJD2A Tudor inh inconclusive, G9a inh 45µM, BAZ2B inh inconclusive
COc1ccccc1NC(=O)CSc1ccc(-c2cccs2)nn1	G9a inh inconclusive
COc1ccc(CC(=O)NNc2ncnc3c2cnn3C)cc1	G9a inh 25µM, BAZ2B inh 79µM
COc1ccc(N2CCN(C(CNC(=O)OCc3ccccc3)c3ccco3)CC2)cc1 (stereo unspecified)	JMJD2A Tudor inh 40µM, G9a inh 25µM, BAZ2B inh 40µM, HP1b chromo inh inconclusive
Cn1c(CNC(=O)c2cccs2)n[nH]c1=S	JMJD2A Tudor inh 14.1µM, G9a inh 28.2µM
COCCn1c(=O)[nH]c2cc(C(=O)NCCN3CCN(c4ccccc4)CC3)ccc2c1=O	none
